Bioassay records: PubChem, several laboratories
In the library only some 32% were active in any assay of this set; here they are far more common.
CYP2C9 activ: CYP2C9 (human) activation; P11712; recombinant CYP2C9, luciferin-H conversion, luminescence; hits give high values; factor 1 = untreated enzyme, 0 = blocked; activation factor at 5 µM; hit rate 1.4% among 96,000;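 active means activation factor of 2 or more for CYP2C9 at a 5 µM dose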;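 further: 0 = sulfaphenazole-blocked wells and 1 = vehicle-only wells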
CYP2C19 inh: human CYP2C19 inhibition; P33261; CYP2C19 Supersomes, luciferin-H EGE luminescence, 30 min; inhibition, % at 5 µM; hit rate 21% among 96,000; AID 778;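 active means CYP2C19 inhibition above a set limit at 5 µM in the primary screen, cut at about 50% in these data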;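 further: plate controls were negative control wells for no effect and 2.5 mM tranylcypromine positive control for full effect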
Target sequence (P33261 whole entry, looked up): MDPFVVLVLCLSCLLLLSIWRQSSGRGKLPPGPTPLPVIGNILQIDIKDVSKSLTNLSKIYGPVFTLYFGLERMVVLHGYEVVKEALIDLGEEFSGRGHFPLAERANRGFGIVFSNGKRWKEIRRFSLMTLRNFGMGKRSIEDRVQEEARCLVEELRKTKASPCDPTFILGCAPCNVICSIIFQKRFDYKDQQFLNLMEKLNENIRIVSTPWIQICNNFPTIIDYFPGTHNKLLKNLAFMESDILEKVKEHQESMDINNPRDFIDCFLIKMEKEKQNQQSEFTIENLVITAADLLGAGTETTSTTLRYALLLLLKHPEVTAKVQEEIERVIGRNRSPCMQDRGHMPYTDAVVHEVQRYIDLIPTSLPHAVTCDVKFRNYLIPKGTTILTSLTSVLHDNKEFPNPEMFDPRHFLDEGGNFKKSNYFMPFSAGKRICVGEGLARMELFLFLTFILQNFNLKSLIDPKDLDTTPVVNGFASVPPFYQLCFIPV
PostGolgi yeast: growth inhibition of a yeast mutant, post-Golgi transport screen. post-Golgi transport phenotypic cell assay. hit rate 0.9% among 98,000. inhibition, % at 10 µM;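 further: yeast cells grown in 1536-well plates; yeast grown about 18 h at 30C before absorbance read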
CYP2C9 inhib: inhibitors of human CYP2C9; P11712; CYP2C9 Supersomes, luciferin-H conversion, luminescence; hit rate 20% among 96,000; inhibition, % at 5 µM;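 active means blocking of liver enzyme CYP2C9 beyond about 50% at 5 µM, limit read from the data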
PostGolgi ctrl: yeast control strain growth, post-Golgi counter-screen | inhibition, % at 10 µM | AID 738 | hit rate 5% among 98,000 | efflux-deficient yeast background strain, growth absorbance A615, 16 h
CYP2C19 activ: cytochrome P450 2C19 (human) activation. activation factor at 5 µM. AID 1025. recombinant CYP2C19, luciferin-H EGE luminescence; hits give high values; 0 = fully inhibited enzyme, 1 = untreated enzyme. 96,000 tested, under 10 active. P33261;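 active means activation factor of at least 2 at 5 µM in the primary screen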;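 further: 0 = wells with 2.5 mM tranylcypromine and 1 = vehicle-only wells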
The depositor's hits bear a star; . = not tested or not shown. Unless noted, no stated cut-off is given here; in the data, active means inhibition above about 30%; inactive means the rest.

SMILES | CYP2C9 activ | CYP2C19 inh | PostGolgi yeast | CYP2C9 inhib | PostGolgi ctrl | CYP2C19 activ
O=C(c1coc2ccccc2c1=O)N1CCN(c2cccc(C(F)(F)F)c2)CC1 | 0.5 | 23.5 | 1.6 | 53.0* | 12.7 | 0.8
COc1ccc(Cc2nnc3c4cnn(C)c4ncn23)cc1 | 0.9 | 22.2 | -5.5 | 10.0 | 3.8 | 0.8
COc1ccc(CONS(=O)(=O)c2ccc(NC(C)=O)cc2)cc1Cl | 1 | 52.8* | -0.7 | -3.9 | 3.2 | 0.5
CCN1CCN(CC(=O)N2c3ccccc3CC2C)CC1 (stereo not given) | 0.9 | -0.4 | -1.6 | 5.1 | 4.1 | 1
COCCNC(=S)NC12CC3CC(CC(C3)C1)C2 | 1.1 | 39.9 | 2.0 | -7.7 | 19.2 | 0.6
CCSc1nnc(NC(=O)CSc2nccn2-c2cccc(C)c2)s1 | 0.4 | 33.0 | 1.3 | 63.1* | 12.8 | 0.7
O=C(Nc1ccccc1N(C(=O)c1ccco1)S(=O)(=O)c1cccs1)c1ccco1 | 0.3 | 29.0 | -9.0 | 74.8* | 2.6 | 0.7
Cc1ccc(C(=O)CSC2=NC(N)=C(C#N)C3(CCCCC3)C2C(N)=O)cc1 (stereo not given) | 0.7 | 22.3 | 2.6 | 29.5 | 1.0 | 0.8
Cc1ccc(-c2csc(NC(=S)NC(=O)/C=C/c3ccco3)n2)cc1 | 0.9 | 22.2 | -0.2 | 7.0 | 21.3 | 0.8
CNc1ncc(C(=O)c2ccc(Cl)cc2)s1 | 0.5 | 65.4* | -0.8 | 46.6 | 0.0 | 0.3
Cc1cc(C)c(NC(=O)C2CC(=O)N(c3ccc4c(c3)OCCO4)C2)c(C)c1 (stereo not given) | 0.8 | 15.5 | 18.2 | 20.5 | -4.3 | 0.8
Cc1nn2c(=O)cc(COC(=O)c3ccc(S(=O)(=O)N4CCCCC4)cc3)nc2s1 | 0.6 | 8.6 | -6.9 | 38.4 | 11.4 | 0.9
Cc1ccc(N(CC(O)CN2CCCC2)S(=O)(=O)c2ccc(C)cc2)cc1 (stereo not given) | 1 | 10.5 | -1.1 | -2.5 | 46.1* | 0.9
COc1ccccc1NS(=O)(=O)c1cccc(C(=O)NN)c1 | 1.2 | 97.3* | -3.1 | -19.1 | 0.1 | 0
COc1cccc(N2CCN(C(=S)NCc3ccco3)CC2)c1 | 0.3 | 53.0* | 1.7 | 67.5* | 5.8 | 0.5
Cc1noc(C)c1CSc1nnc(-c2ccccc2)n1Cc1ccco1 | 0.5 | 50.4* | -1.8 | 53.8* | 7.5 | 0.5
COC(=O)C(c1cc(OC)c(O)c(OC)c1)(N1CCNC(C)C1)C(F)(F)F (stereo not given) | 1 | -28.0 | 3.3 | 0.6 | 10.4 | 1.3
CCOCCCNC(=O)c1ccc2c(c1)N(Cc1ccccc1)C(=O)CS2=O (stereo not given) | 0.6 | 34.5 | 0.0 | 41.5 | -5.3 | 0.7
CCOC(=O)C1=C(C)N=c2s/c(=C\c3cccn3C)c(=O)n2C1c1cccc(OC)c1OC (stereo not given) | 0.7 | 26.0 | -0.6 | 27.1 | 32.7* | 0.7
O=C(Nc1ncnc2sc3c(c12)CCCCC3)c1ccccc1 | 0.8 | 51.3* | 48.5* | 16.7 | 33.0* | 0.5
O=C1CC(N2CCN(c3ccc(F)cc3)CC2)C(=O)N1Cc1cccs1 (stereo not given) | 0.7 | 29.5 | -9.4 | 32.6 | 5.0 | 0.7
CC(C)NC(=O)CSc1nnc(-c2ccc(S(=O)(=O)N3CCCC3)cc2)n1CC1CCCO1 (stereo not given) | 1 | -0.5 | 2.3 | 3.7 | 9.5 | 1
O=C(CC(SCCO)c1ccc(F)cc1)c1ccco1 (stereo not given) | 0.7 | 21.8 | -7.2 | 26.4 | -7.6 | 0.8
O=C(NCCN1CCN(c2ccccc2)CC1)C1(S(=O)(=O)c2ccc(Cl)cc2)CC1 | 0.5 | 35.3 | -3.8 | 45.7 | 7.3 | 0.6
O=C(Oc1ccc(OC(=O)N2CCOCC2)cc1)c1ccccc1 | 0.9 | 33.2 | -10.2 | 6.3 | 3.5 | 0.7
CCOC(CNC(=O)CCc1c(C)nc2ncnn2c1C)OCC | 1.2 | -8.7 | 7.8 | -17.6 | 0.8 | 1.1
O=C(COc1ccc(Cl)cc1)Nc1ccc2oc(-c3ccncc3)nc2c1 | 0.4 | 51.8* | -0.5 | 62.1* | 2.1 | 0.5
CC(=O)c1cc(C#N)c(SCc2ccncc2)nc1C | 0.1 | 97.0* | 1.8 | 93.1* | 4.1 | 0
CCn1cc(C(=O)N2CCCC2)c(=O)c2cc(S(=O)(=O)N3CCOCC3)ccc21 | 1 | -11.4 | 7.8 | 4.2 | -6.8 | 1.1
CCCCn1c(SCC(=O)Nc2cc(C)[nH]n2)nc2ccsc2c1=O | 0.3 | 27.8 | 4.1 | 71.9* | 7.7 | 0.7
